# Screening data deposited in PubChem by National Center for Advancing Translational Sciences (NCATS).
# D1 antagonist: antagonists of human D1 dopamine receptor; HEK293 TREx D1 cells, calcium flux, dopamine EC80; active compounds read low; 3.2% of 360,000 active; activity change, negative = inhibition, % at 10 µM; P21728; in the data active = activity change below about -30%; note: % is set by controls: 0 for no effect and ±100 for the full control effect
#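 Using tetracycline-induced force-coupled D1 Hek293 cells and a calcium dye, signals were followed for 180 s after compound, then for 180 s after EC80 dopamine, to detect inhibitors.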
# D1 ag: activates the human D1 dopamine receptor | 1% of 360,000 active | activation, % at 2 µM | P21728 | HEK293 T-REx D1 cells, calcium flux, agonist mode; note: 0% is about no effect
#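 Tetracycline-induced HEK293 TREx D1 cells, force-coupled to calcium signalling, were dye-loaded with a no-wash calcium kit. Compound was pin-added after a 10 s baseline. Fluorescence was read kinetically at 1 cycle/s for 180 s, with calcium rises flagged as agonism.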
# D1 potentiator: human D1 dopamine receptor positive modulation. AID 504651. potentiation, % at 10 µM. HEK293 TREx D1 cells, calcium flux, dopamine EC20 potentiation. P21728. 0.036% of 360,000 active; in the data active = potentiation above about 30%; note: 0% is about no effect
# TRHR enhancer: TRH receptor (human) allosteric enhancement. P34981. enhancement, % at 2 µM. TRHR cells, fluo-8 calcium fluorescence, EC20 TRH enhancement. 0.66% of 360,000 active; in the data active = enhancement above about 30%; note: 0% is about no effect
# Target sequence (P34981 whole entry, looked up): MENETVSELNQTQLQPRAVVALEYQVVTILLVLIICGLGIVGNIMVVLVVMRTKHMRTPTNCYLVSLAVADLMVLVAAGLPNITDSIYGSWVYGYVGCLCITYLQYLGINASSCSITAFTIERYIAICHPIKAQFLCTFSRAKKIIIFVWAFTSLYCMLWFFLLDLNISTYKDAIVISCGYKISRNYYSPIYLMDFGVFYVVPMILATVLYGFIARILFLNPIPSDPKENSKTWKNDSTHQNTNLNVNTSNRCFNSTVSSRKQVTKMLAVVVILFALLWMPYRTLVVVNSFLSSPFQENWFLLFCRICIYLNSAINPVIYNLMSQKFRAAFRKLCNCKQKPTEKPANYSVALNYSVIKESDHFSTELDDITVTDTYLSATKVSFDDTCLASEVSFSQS
#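 Enhancer read-out: after compound pinning and an initial kinetic agonist-mode read, an EC20 of TRH (10 nM final) was injected and fluo-8 calcium signal (Ex 480/Em 530) followed at 1 s/cycle for 100 cycles in TRHR-expressing cells.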
# TRHR agonist: TRH receptor (human) agonism | TRHR cells, calcium flux fluo-8, FDSS agonist mode | activation, % at 2 µM | 0.18% of 360,000 active; note: 0% is about no effect
#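 Agonist-mode FDSS calcium read (Ex 480/Em 530, 1 s cycles) in 1536-well TRHR cells with fluo-8 dye, after 10-cycle baseline and 23 nL compound addition; TRH at EC20 (10 nM final) added afterwards for the enhancer phase.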
# An asterisk follows results filed as active; . = not tested or not shown; ! = repeats disagree. An excerpt weighted towards active compounds, which were near 4.6% of everything screened. Cut-off read from the data, not from the text of the source, unless noted: active = activation above about 30%; inactive = the rest.
SMILES,D1 antagonist,D1 ag,D1 potentiator,TRHR enhancer,TRHR agonist
O=[N+]([O-])c1ccc(NC(=S)NCc2ccc(F)cc2)cc1,-35.1*,20.8,-5.2,2.2,1.5
Cc1ccc(NC(=O)CSCC(=O)NC2(C)CCS(=O)(=O)C2)cc1 (stereo unspecified),-40.1*,4.0,.,5.2,-0.3
COc1ccc(CN(C(=O)c2snc(C(N)=O)c2N)C(C(=O)NC2CCCC2)c2ccc(OC)cc2)cc1 (stereo unspecified),10.5,9.0,-5.2,6.8,-0.7
CCOC(=O)C1C(=O)C=C(/C=C/c2ccc(N(C)C)cc2)CC1c1ccccc1 (stereo unspecified),-23.6,229.7*,7.8,17.9,73.1*
Cc1ccccc1Oc1ccccc1N,-31.5*,-0.4,-4.5,2.1,-0.5
CC1=NN(Cc2ccccc2)C(=O)C1,-36.5*,-1.5,-12.7,3.4,-0.6
COc1cc(C2c3c(oc4ccc(F)cc4c3=O)C(=O)N2c2nc(C)c(C)s2)cc(OC)c1OC (stereo unspecified),1.6,52.0*,-8.2,10.5,-0.3
c1ccc(CNc2ncnc3c2cnn3-c2ccccc2)cc1,-3.5,2.7,-3.7,6.5,0.0
COc1ccc(-c2nsc(NC(=O)c3cccc(OC)c3)n2)cc1,13.3,-1.6,5.7,10.6,1.2
COc1ccc(C2C(=O)N(C3CCCCCC3)CC(=O)N2Cc2ccc(C)cc2)cc1 (stereo unspecified),-25.5,-1.8,-2.2,1.0,0.5
CCCCN(C)c1nnc(NC(=O)Nc2cccc(C(C)=O)c2)s1,-24.1,8.6,-2.1,2.5,-0.3
COc1ccc(CCNCc2c(C(=O)O)c(C)n(Cc3c(F)cccc3Cl)c2C)cc1OC,-8.9,0.1,-0.5,-2.8,-2.6
CCN1CCN(C(=O)c2cnn(-c3cccc(Cl)c3)c2C2CCN(C(=O)OC(C)(C)C)CC2)CC1,2.7,3.2,-3.5,37.3*,1.8
O=C(c1cccc(S(=O)(=O)N2CCN(c3ccc(F)cc3)CC2)c1)N1CCCCCCC1,-2.1,8.6,-1.7,-4.4,-0.6
CC(C)CCCN1CCN=C1N(C)C,-9.2,2.3,2.2,5.9,0.8
CCOc1ccccc1NC(=O)COC(=O)Cc1ccc(-c2ccccc2)cc1,-36.6*,39.1*,-5.2,-2.3,-0.6
Cc1ccc(C)c(NC(=O)Cn2c(=O)n(Cc3ccco3)c(=O)c3oc4ccccc4c32)c1,6.2,1.0,-4.7,-1.1,-1.1
COc1ccc(N2CCN(C(C)C(=O)Nc3nnc(C)s3)CC2)cc1 (stereo unspecified),-3.5,1.7,-5.6,32.2*,0.8
CCOc1ccc(CNc2ccc(N3CCOCC3)c(C(=O)O)c2)cc1,-56.4*,3.5,-10.9,-3.4,-0.1
CCN(CC)S(=O)(=O)c1ccc2[nH]cc(C(=O)NCCN3CCCCCC3)c(=O)c2c1,10.2,2.9,-5.2,19.3,-0.8
COc1cc2c(cc1OC)C1O[C@](c3ccsc3)(C2)OC2=C1C(=O)CC(C)(C)C2,-14.1,0.4,-8.7,11.9,-0.1
O=C(CSc1nc2ccccc2c(=O)n1NC(=O)Cc1ccccc1)NCc1ccccc1,-32.2*,6.5,-8.8,-4.0,-0.3
COc1ccc(CCNC(=O)CCCCn2c(=O)c3ccccc3n(Cc3ccc(Cl)cc3)c2=O)cc1OC,-52.7*,0.9,0.5,-31.6,-0.8
CCN(C(=O)Cn1c(C(=O)OC)cc2sc(Cl)cc21)c1cccc(C)c1,15.9,7.2,11.3,-1.1,1.9
COc1ccc(NC(=O)N2CCCCCC2)cc1,-36.8*,1.0,-16.8,-2.4,-1.8
SMILES,D1 antagonist,D1 ag,D1 potentiator,TRHR enhancer,TRHR agonist
CC(C)c1cnc2c(c1SCC(=O)c1ccccc1)c(=O)n(C)c(=O)n2C,-10.0,3.4,0.1,0.9,-0.9
Cc1ccc(-c2csc3nc[nH]c(=O)c23)cc1C,-10.4,2.8,-4.8,-0.2,0.5
O=C(N/N=C/c1ccc(O)cc1)c1csc2ccccc12,-57.1*,1.1,-2.0,-6.2,-0.4
CCOc1ccc(S(=O)(=O)N2CCN(c3cc(Cl)ccc3Cl)CC2)c2ccccc12,-3.9,-1.0,-3.0,0.6,0.5
Cc1ccc(-c2nc(N)sc2CC(=O)OCC(=O)NCCC(C)C)cc1,-57.1*,1.3,-4.8,2.2,-0.2
COCCNC(=O)CN(CCc1ccccc1)S(=O)(=O)c1ccc(Br)cc1,13.5,1.3,-11.9,-7.3,-0.5
Cc1ccc(C(=O)CSc2nc3cc(C(=O)NC4CCCC4)ccc3c(=O)n2CC2CCCO2)cc1 (stereo unspecified),4.2,1.2,3.5,-1.9,1.0
O=C(CSC1=Nc2ccccc2N=C(c2ccc(F)cc2)C1)NCc1ccc(Cl)cc1,1.5,6.7,-0.3,1.4,1.4
COC(=O)c1ccccc1Oc1ccc(NC(=O)c2ccco2)cc1,-37.2*,3.0,-6.5,3.4,-0.3
CN(CC(=O)Nc1ccc(S(=O)(=O)N2CCCC2)cc1)Cc1c(F)cccc1Cl,-32.3*,10.5,-3.6,-4.8,-0.4
COc1cccc(NC(=O)CSc2nc(-c3ccccc3)nc3c2Cc2cc(Cl)ccc2O3)c1,-15.0,0.2,-3.1,-3.0,0.7
Cc1c(Cl)cccc1NC(=O)CN1C(=O)COc2ccc(S(=O)(=O)N3CCCCCC3)cc21,24.4,2.8,-3.7,11.8,0.1
COc1ccc2[nH]cc(CCNC(=O)CCC3CCCCC3)c2c1,-42.5*,-1.0,-4.1,-6.1,-0.6
CCOC(=O)N1CCN(/C=C(\C#N)c2nc3ccccc3s2)CC1,-8.1,32.1*,-2.5,-10.0,4.7
CCN(Cc1ccccc1)C(=O)COC(=O)c1cc(S(=O)(=O)Nc2c(C)n(C)n(-c3ccccc3)c2=O)ccc1C,-2.3,1.6,-6.6,9.5,-1.0
O=C(O)CCc1nn2c3ccccc3nc2n(CCN2CCCCC2)c1=O,-30.6*,6.6,-4.8,-3.1,0.1
O=C(CN1C(=O)S/C(=C\c2cc(Cl)c(O)c(Cl)c2)C1=O)Nc1ccccc1,12.0,48.3*,-2.1,3.7,13.6
O=C(CCc1ccccc1)N1CCN(c2ccccc2F)CC1,-8.7,-0.4,2.4,-2.2,0.2
Cc1ccc(C)c(NC(=O)CSc2nc3ccccc3nc2N2CCOCC2)c1,-45.6*!,1.3,6.5,-0.7,-0.8
Cn1ncc2c(NCc3ccc(Cl)cc3)ncnc21,-6.7,2.0,-0.3,1.6,-1.1
CCOC(=O)c1c(C)[nH]c(C)c1S(=O)(=O)N(C)CC(=O)Nc1cccc(Cl)c1C,8.2,3.9,-5.3,-2.8,-0.5
COc1cc(NC(=O)c2oc3c(c2C)-c2nn(Cc4cccc(Cl)c4)cc2CC3)cc(OC)c1,-30.7*,0.5,-2.2,-1.4,-0.1
CCOc1cccc(CN(CC)CC2CCCN(CCc3cccc(OC)c3)C2)c1O (stereo unspecified),-17.3,4.2,-10.7,34.0*,0.5
COC(=O)c1ccccc1N1C(=O)C2C(C1=O)[C@H]1C=C[C@@H]2C1 (stereo partly specified),-4.5,2.3,-2.5,3.8,0.1
CCOC(=O)c1sc2ccccc2c1NC(=O)c1coc2ccccc2c1=O,-6.3,1.2,0.6,36.8*,0.4
